From PubChem BioAssay AID1851 (National Center for Advancing Translational Sciences (NCATS), 2009)
Among all 16,000 compounds or so, about 5,100 (32%) were called active. Not shown: some 25% with an inconclusive outcome. The list shows a part of the results. A number with no mark means an inactive call. The call rests on the fitted dose curve; in most records, active means well fitted curve in the direction sought with a large enough effect; inconclusive means small, poorly fitted or top-dose-only effect, or effect the other way; inactive means no such curve, though single readings can be large or run the other way.

Each compound was assayed against Cytochrome P450 3A4 (Homo sapiens) (UniProt P08684) (assay: Cytochrome panel assay with activity outcomes). Settings: recombinant CYP, pro-luciferin dealkylation, luminescence, p450-cyp3a4; series mostly up to 57.1 µM.
Chain of Cytochrome P450 3A4 (Homo sapiens) (P08684 whole entry, looked up): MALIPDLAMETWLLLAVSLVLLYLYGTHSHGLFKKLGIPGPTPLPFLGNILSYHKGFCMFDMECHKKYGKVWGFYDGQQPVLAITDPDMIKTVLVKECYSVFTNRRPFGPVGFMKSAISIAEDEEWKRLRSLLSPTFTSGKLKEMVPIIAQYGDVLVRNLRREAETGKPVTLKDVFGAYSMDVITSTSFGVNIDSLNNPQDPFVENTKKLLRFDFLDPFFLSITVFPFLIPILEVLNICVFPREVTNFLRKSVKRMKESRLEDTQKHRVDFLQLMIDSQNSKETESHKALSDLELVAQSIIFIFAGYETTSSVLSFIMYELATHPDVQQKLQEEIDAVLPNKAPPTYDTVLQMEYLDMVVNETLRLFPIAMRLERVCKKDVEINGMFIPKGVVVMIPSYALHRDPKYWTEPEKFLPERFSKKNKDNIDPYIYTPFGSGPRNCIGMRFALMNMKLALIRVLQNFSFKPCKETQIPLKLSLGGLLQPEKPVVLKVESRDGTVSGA
Procedure: The P450 gene superfamily is involved in the metabolism and clearance of xenobiotics. This assay used various human CYP P450 isozymes to measure the dealkylation of various pro-luciferin substrates to luciferin. The luciferin is then measured by luminescence after the addition of a luciferase detection reagent. Pro-luciferin substrate concentration in the assay was equal to its KM for its CYP P450 isozyme. Inhibitors and some substrates limit the production of luciferin, and decrease measured luminescence.
NCGC Assay Protocol Summary:
1, Reagent, 2 uL, Isozyme and Pro-Luciferin
2, Library compounds, 23 nl, 40 uM to 0.24 nM dilution series
3, Controls, 23 nl, Isozyme specific inhibitor
4, Reagent, 2 uL, NADPH regeneration solution
5, Incubation time, 60 min, Isozyme specific temperature
6, Reagent, 4ul, Detection reagent
7, Incubation time, 20 min, Isozyme specific temperature
8, Detection, 1 sec, ViewLux luminescent read
The luciferase-based P450-GloTM Screening Systems were obtained from Promega (Madison, WI) for CYP 1A2 (V9770), CYP 2C9 (V9790), CYP2 C19 (V9880), CYP 2D6 (V9890), and CYP 3A4 Luciferin-PPXE (V9910) and were adapted for 1,536-well microplates and an automated protocol. The control compounds furafylline for 1A2 (F124), sulfaphenazole for CYP 2C9 (S0758), ketoconazole for CYP 2C19 (K1003), quinidine for 2D6 (Q3625), and ketoconazole for 3A4 (K1003) were purchased from Sigma Aldrich (St. Louis, MO). Recombinant P450 enzymes were obtained from baculovirus constructs expressed in insect cells (BD/Gentest).
Medium-binding white solid Kalypsys plates used. Mixtures kept on ice. 1A2: 10 nM 1A2, 100 uM Luc-ME, 100 mM KPO4; 2C9: 10 nM 2C9, 100 uM Luc-H, 25 mM KPO4; 2C19: 5 nM 2C19, 10 uM Luc-H EGE, 50 mM KPO4; 2D6: 5 nM 2D6, 30 uM Luc-ME EGE, 100 mM KPO4; 3A4: 10 nM, 25 uM Luc-PPXE. All amounts are reflected in their final concentration, working concentration is 2x.
NADPH regeneration solution: 1.3 mM NADP+, 3.3 mM glucose-6-phosphate, 3.3 mM MgCl2, 0.4 U/mL glucose-6-phosphate dehydrogenase for all isozymes, 200 mM KPO4 for 3A4. Mixture prepared at RT but kept on ice during automated run.
RT incubation in auxilliary plate hotel for 1A2, 2D6, and 3A4; 37C for 2C9 and 2C19.
Keywords: P450, CYP1A2, CYP2C19, CYP2C9, CYP2D6, CYP3A4, Luciferase, MLSMR, MLSCN, NIH Roadmap, qHTS, NCGC
On the % scale 0 is the no-effect control and ±100 the full control effect.

Structure (SMILES) | AC50 | activity, negative = inhibition
Cc1ccccc1-c1nc(NC2CC2)c2ccccc2n1 | 3.98 µM (active) | –
CCc1ccc(N(C(=O)c2csnn2)C(C(=O)NC(C)(C)C)c2ccncc2)cc1 (stereo unspecified) | 3.98 µM (active) | –
Cc1nc2cncnc2n(Cc2ccccc2)c1=O | inactive | –
Cc1ccc(/C=C/C(=O)c2nc3ccccc3[nH]2)cc1 | – | -18.1% [at 2.29 µM]
COCc1c(C(N)=O)nnn1-c1nonc1N | inactive | –
C(=C\c1nnc(-c2cccs2)o1)/c1ccccc1 | inactive | –
C[C@H](Nc1ncnc2sc3c(c12)CCC3)C(=O)O | inactive | –
O=C(c1cccc(F)c1)N1CCC2(CC1)CN(c1ccncc1)C2 | inactive | –
O=Nc1ccc(NOC(=O)c2ccc(Br)cc2)cc1 | inactive | –
COCCNc1cc(-c2c(C)noc2C)ncn1 | inactive | –
CN(C)c1ncc2nc(-c3cccc(C#N)c3)c(=O)n(C[C@H]3CCCO3)c2n1 | inactive | –
C[C@@](N)(C(=O)O)c1ccc(P(=O)(O)O)cc1 | inactive | –
C/C(=N\NC(=O)CSCc1ccc(Cl)cc1)c1ccc2c(c1)OCCO2 | 14.1 µM (active) | –
CC(C)NC(=O)N1CCC2(CC1)CCN(C(=O)c1cnccn1)CC2 | inactive | –
C[C@@H](C(=O)Nc1ccc2ccccc2c1)[C@@H]1C[C@@]1(C)[C@@H](N)c1ccccc1 | 7.94 µM (active) | –
O=C(O)c1cc2ccccc2c(Cc2cc3ccccc3c(C(=O)O)c2O)c1O (tested in a mixture with another compound) | inactive | –
CSc1c(-c2ccccc2)nc2ccccc2c1C(=O)O | inactive | –
COCCn1c(=O)c(-c2ccc(OC)cc2)nc2cnc(N3CCNCC3)nc21 | 15.8 µM (active) | –
COC(=O)c1[nH]c2ccc(Br)cc2c1NC(=O)CN1CCCc2ccccc21 | – | -23.9% [at 2.29 µM]
O=C(CCNS(=O)(=O)c1ccc2c(c1)CCC(=O)N2)NCc1ccc2c(c1)OCO2 | 1.41 µM (active) | –
Cc1cccc(Sc2c([N+](=O)[O-])ncn2C)n1 | inactive | –
COc1ccccc1CCn1c(=O)c(-c2cccc(F)c2)nc2cncnc21 | 3.16 µM (active) | –
O=C(c1ccncc1)N1CCC2(CC1)CN(Cc1cc(C(F)(F)F)cc(C(F)(F)F)c1)C2 | 5.01 µM (active) | –
COc1cccc(-c2ccc3ncnc(NCCNC(C)=O)c3c2)c1 | 15.8 µM (active) | –
c1ccc(C2OCC3(CO2)COC(c2ccccc2)OC3)cc1 (stereo unspecified) | inactive | –
CCNc1ncc2nc(-c3ccc(Cl)cc3)c(=O)n(Cc3cccc(OC)c3)c2n1 | inactive | –

Structure (SMILES) | AC50 | activity, negative = inhibition
CCOc1ccc(NC(=S)NC(=O)/C=C/c2ccc(C)cc2)c([N+](=O)[O-])c1 | inactive | –
CO[C@]1(NC(=O)Cc2cccs2)C(=O)N2C(C(=O)O)=C(COC(N)=O)CS[C@H]21 | inactive | –
CS(=O)(=O)Nc1cccc(-c2nc(N3CCOCC3)c3ccccc3n2)c1 | 1.58 µM (active) | –
C[N+](C)(C)/N=C\c1ccc(O)c(O)c1 | – | -21.1% [at 11.4 µM]
CC(=NCCN1CCN(C(=S)Nc2ccccc2)CC1)C1=C(O)CC(C)(C)CC1=O | – | -20.4% [at 11.4 µM]
CCN(CC)C(=O)CSc1nnc(-c2ccco2)n1N | inactive | –
COc1ccc(CNc2cc(-c3ccccc3Cl)ncn2)c(OC)c1 | 6.31 µM (active) | –
CCOC(=O)N1CCC(NC(=O)C2CCN(S(=O)(=O)N3CCCC3)CC2)CC1 | inactive | –
COC(=O)CN(c1ccccn1)S(=O)(=O)c1ccccc1 | inactive | –
COc1ccccc1CC(=O)O/N=C(\N)Cc1cccc2ccccc12 | 15.8 µM (active) | –
CS(=O)(=O)N1CCC2(CCN(Cc3nccs3)CC2)CC1 | inactive | –
O=C(Nc1cccnc1)C1COc2ccccc2O1 (stereo unspecified) | inactive | –
CCCC(=O)Nc1c(C)n[nH]c1C | inactive | –
O=c1c2ccccc2nnn1CSc1nnc(COc2ccc(Cl)cc2)n1Cc1ccco1 | 12.6 µM (active) | –
N#CC1=C(SCC(N)=O)NC2=C(C(=O)c3ccccc32)C1c1ccc(Cl)cc1 (stereo unspecified) | 10 µM (active) | –
COc1ccc(N2CCN(Cc3nc4c(c(=O)[nH]c(=O)n4C)n3CCCc3ccccc3)CC2)cc1 | 2.24 µM (active) | –
O=C(c1cc(C(F)(F)F)cc(C(F)(F)F)c1)N1CCC[C@@]2(CCN(Cc3ccccc3)C2)C1 | 5.01 µM (active) | –
COC(=O)N1CCC[C@@]2(CCN(C(=O)Nc3ccccc3)C2)C1 | inactive | –
COc1cccc(Cn2c(=O)c(-c3cccs3)nc3cnc(N4CCN(C)CC4)nc32)c1 | 12.6 µM (active) | –
COc1ccccc1NC(=O)Cn1cncc1-c1ccc([N+](=O)[O-])cc1 | 14.1 µM (active) | –
Cc1noc(C)c1C(=O)N1CCC2(CCN(Cc3cc(C(F)(F)F)cc(C(F)(F)F)c3)CC2)CC1 | inactive | –
Cc1nc2c(n1C1CCCCC1)C(=O)c1ccccc1C2=O | 14.1 µM (active) | –
Cn1c(=O)c2c3c(sc2n2cnnc12)CCC3 | – | 10.9% [at 2.29 µM]
Cc1ccc(OCC(=O)N/N=C\c2c(C)n(C)c3ccccc23)c([N+](=O)[O-])c1 | 7.08 µM (active) | –
O=C(O)c1ccccc1C(=O)Nc1nccs1 | inactive | –
